Assay outcomes as filed in PubChem.
p53ts 39C tox: cytotoxicity in p53ts cells at nonpermissive temperature. H1299-p53A138V viability at 39C, ATP luminescence, 24 h. Potency, µM (doses to about 46.1 µM), for inactives: at the highest dose activity change, negative = cell killing, most hits filed as cytotoxic. 1.5% of 130,000 active. AID 902; note: % is set by controls: 0 for no effect and ±100 for the full control effect; nearly all actives have a fitted effect of over 55% in size
p53ts 32C kill: kills p53ts cells at the permissive temperature | Potency, µM (titrated, usually from 46.1 µM), without a hit: top-dose activity change, negative = cytotoxicity, usual class: cytotoxic | AID 924 | 0.93% of 130,000 active | H1299-p53A138V at 32C, ATP luminescence viability, 24 h;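 note: 0% = DMSO and -100% = full killing by reference compound; nearly all actives have a fitted effect of over 55% in size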
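Cells: H1299 p53ts (A138V), 600/well, pre-incubated 16–30 h at 37C. Cpd up to 46 uM, 24 h, 32C. Readout: ATPlite luminescence, 20 min RT. Normalization: DMSO vs tamoxifen 100 uM. AC50 by Hill equation.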
IkB sig inh: IkB pathway inhibition in ABC-DLBCL cells; ABC-DLBCL IkBa-CBG/CBR dual luciferase ratio, 4 h; response scale: scaled: untreated 0%, proteasome inhibitor 100%; Potency, µM (series often up to 57.1 µM), for inactives: at the highest dose IkBa stabilization activation; 0.04% of 110,000 active; active = well fitted curve in the direction sought with a large enough effect in the signal ratio, not every such curve was filed as active; inconclusive = small, poorly fitted or top-dose-only effect, or a change in a side signal; the % refers to the signal ratio;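 note: the direction sought is a rising ratio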
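Luminescence ratio of IκBα-fused green versus native red beetle luciferase in OCI-Ly3 cells, 4 h post-doxycycline with compound; red signal alone, scaled from basal (0%) to zero light (-100%), flagged nonspecific or cytotoxic effects.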
Peg3 imprint: genomic imprint erasure induction; 0.02% of 110,000 active; Potency, µM (highest dose often 60.7 µM), for inactives: at the top dose activity change, positive = activation, most hits filed as activators; mouse ES Peg3-LacZ reporter, beta-gal luminescence, 40 h
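Imprint erasure is scored as LacZ activity from the silenced maternal Peg3 allele in feeder-free female ES cells cultured 40 h with LIF. Luminescence is normalized to in-plate negative controls and fitted to the Hill equation.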
Numbers without * were called inactive; ? = inconclusive; nt = no result shown; ! = not active in a repeat; [ ] = another dose, or the depositor's remark. The list is not random: actives were taken first. Their share in the collection is about 1.8%. Unless noted, calls come from the whole dose curve; as a rule, active = well fitted curve in the direction sought with a large enough effect; inconclusive = small, poorly fitted or top-dose-only effect, or another doubt; inactive = no such curve, though single readings can be large; an effect the other way counts as inactive or inconclusive. Potency is the fitted concentration of half-maximal effect.

SMILES | p53ts 39C tox | p53ts 32C kill | IkB sig inh | Peg3 imprint
Cc1ccc(C)c(NC(=O)CSc2nnc3[nH]c(=O)cc(-c4ccccc4)n23)c1 | 1.3µM* | ? | ? | 7%[10.9 µM]
c1ccc(-c2noc(-c3cccc4ccccc34)n2)nc1 | ? | ? | ? | -77%
COc1ccc(CNC(=O)c2cccc(-n3cnc4cccnc43)c2C)cc1 | 7% | 9% | -2% | 18%[10.9 µM]
COc1ccc(OC)c2[nH]c(=O)c(CCNC(=O)c3cc4ccccc4o3)cc12 | ? | 13µM* | ? | -77%
Nc1nc2c(c(=O)[nH]1)N=C(CNc1ccc(C(=O)NC(CCC(=O)O)C(=O)O)cc1)CN2 (stereo not drawn) | 7% | 9% | nt | -1%
N#Cc1c(-n2ncnc2-c2ccc(F)cc2)sc2c1CCCCC2 | 13µM* | 13µM* | ? | -22%[10.9 µM]
Cc1ccc(NC(=O)c2cnc3sc(N4CCOCC4)nn3c2=O)cc1N(C)C | -8% | -24% | -2% | -10%[10.9 µM]
Cc1nnc(SCc2cnc(-c3ccc(C(C)C)cc3)s2)n1C | 2µM* | 1.6µM* | -1% | -14%
O=C(Nc1ccc2c(c1)OCCO2)c1cncc(Br)c1 | 10µM* | 10µM* | 13% | -63%
CCN(CC)c1ccc2c(Cl)c(Br)c(=O)oc2c1 | ? | 13µM* | ? | nt
COc1cccc(C(=O)Nc2ccccc2C(=O)OCc2cc(=O)n3c(C)csc3n2)c1 | -5% | -4% | 4% | -6%[10.9 µM]
CCOC(=O)N/N=C1/C[C@@H](O)[C@@H](O)[C@@H]2[C@@H]3C(=O)N(C[C@@H]4CCCO4)C(=O)[C@H]3CC[C@@H]12 | 1%[9.22 µM] | -5%[9.22 µM] | nt | nt
Cc1sc2ncnc(Sc3nnnn3-c3ccccc3)c2c1C | -19% | ? | ? | -33%
Cn1c(=O)c2c(nc(NCc3ccccc3)n2Cc2ccccc2)n(C)c1=O | -4% | -13% | 6% | -21%[10.9 µM]
C=C(C)Cn1c(SCC)nc2ccccc2c1=O | -3% | -3% | -1% | 2%
Cc1ccc(-n2c(SCC(=O)NCc3ccccc3)nc3n[nH]c(C)c3c2=N)cc1Cl | 20µM* | 6% | -3% | -1%[10.9 µM]
COc1ccc2nc(Nc3nc(C)c(CCC(C)C)c(=O)[nH]3)nc(C)c2c1 | 13% | 18% | 6% | -9%
CSc1ccccc1NC(=O)CCS(=O)(=O)c1nc(-c2ccc3c(c2)OCO3)cc(C(F)(F)F)n1 | 4µM* | ? | -2% | -7%[10.9 µM]
COc1ccc(NC(=O)c2ccc3c(c2)OCO3)cc1Cl | 13µM* | 5µM* | 1% | -78%
CCNc1ncc2nc(-c3ccc(OC)cc3)c(=O)n(-c3ccc(OC)cc3)c2n1 | -6% | -6% | 1%[11.4 µM] | nt
O=C(/C=C\c1ccc(O)c(O)c1)O[C@H]1C[C@@](O)(C(=O)O)C[C@H](O)[C@@H]1O | nt | nt | -1%[11.4 µM] | nt
COC(=O)CN1C(=O)CSc2ccc(S(=O)(=O)Nc3cccc(Br)c3)cc21 | -9% | -5% | ? | -4%[10.9 µM]
COc1ccc(-c2nc3sc(CCNC(=O)C(=O)Nc4cccc(NC(C)=O)c4)c(C)n3n2)cc1 | -16% | 9% | 0% | -15%[10.9 µM]
O=C(NCc1ccc2c(c1)CCN2C(=O)c1ccc(F)cc1)c1ccco1 | -2% | -3% | 0% | -13%[10.9 µM]
CCc1ccccc1-n1c(SCC(=O)Nc2ccc(C)cc2)nc2n[nH]c(C)c2c1=N | -6% | -17% | ? | -12%[10.9 µM]
SMILES | p53ts 39C tox | p53ts 32C kill | IkB sig inh | Peg3 imprint
CC(=O)Nc1ccc(S(=O)(=O)Nc2cccc(-c3ccc(N4CCC(C)CC4)nn3)c2)cc1 | 3.5µM* | 2.5µM* | ? | -10%[10.9 µM]
CCCOc1ccc(N)cc1N | -21% | 20µM* | 27% | -21%
CCOC(=O)c1ccc(N2C(=O)c3n[nH]c(-c4cccs4)c3C2c2ccc(CC)cc2)cc1 (stereo not drawn) | 10µM* | ? | ? | 6%[10.9 µM]
O=C1O/C(=C/Br)CCC1c1cccc2ccccc12 (stereo not drawn) | nt | nt | nt | -32%
Cc1nn2cc(-c3ccc(OC(C)C)cc3)nc2s1 | 10µM* | 13µM* | -4% | -63%[10.9 µM]
COc1ccc(N2Cc3cccc(C(=O)Nc4ccc(C(C)C)cc4)c3C2=O)cc1 | 4µM* | 5µM* | -1% | -12%[10.9 µM]
Cc1ccc2oc(-c3ccco3)nc2c1 | -5% | -10% | -2% | -1%
CCC(=O)OC1C2CC3=C4CC(=O)OC(c5ccoc5)[C@]4(C)CCC3[C@@](C)(C2=O)C(CC(=O)OC)C1(C)C (stereo partly drawn) | -5% | -11% | nt | -8%
Cc1[nH]n2c(=O)cc(C(C)C)nc2c1-c1ccccc1 | 13µM* | -29% | -4% | 4%
CCc1ccc(C2=CC(c3c(F)cccc3Cl)n3c(nc4ccccc43)N2)cc1 (stereo not drawn) | ? | ? | 7% | -16%[10.9 µM]
COc1ccc(O)c(C(=O)CC(=O)c2ccccc2)c1 | 13µM* | 10µM* | 16% | -86%
CCCCCCCC[N+](CCCCCCCC)(CCCCCCCC)CCCCCCCC | 16µM* | ? | ? | -17%
Cc1cc2nc(-c3cccc(NC(=O)C(C)C)c3C)oc2cc1C | 0.13µM* | ? | 4% | -12%[10.9 µM]
CC(C)c1nnc(NC(=O)c2nc(SCc3ccc(F)cc3)ncc2Cl)s1 | -20% | -3% | 6% | -11%[10.9 µM]
Cc1ccc(CS(=O)(=O)c2ncc(Cl)c(C(=O)Nc3nnc(C(C)C)s3)n2)cc1 | 5µM* | 13µM* | 0% | -31%[10.9 µM]
c1ccc2cc(OCc3nc4ccccc4[nH]3)ccc2c1 | 13µM* | 10µM* | nt | nt
COC(=O)c1c(SCC(=O)Nc2cc(C)cc(C)c2)[nH]c2ccccc2c1=O | 13µM* | ? | ? | -8%[10.9 µM]
CC(C)c1ccccc1NC(=O)Cn1cnc2c1c(=O)n(C)c(=O)n2C | 19% | 6% | -5% | -13%[10.9 µM]
CC[C@@H]1[C@H]2CCCCN3[C@@H]2[C@@H](C[C@H]3[C@@H]2C[C@H](C)C(=O)O2)[C@@H]2[C@H]1OC(=O)[C@H]2C | nt | nt | 2%[11.4 µM] | nt
COc1cccc(-c2cc(C(=O)N/N=C/c3ccccc3O)[nH]n2)c1 | 10µM* | ? | nt | nt
Cc1ccc(NC(=O)CCc2c(C)nn(-c3ccc(N4CCCCC4)nn3)c2C)cc1F | 13µM* | ? | ? | -18%[10.9 µM]
CC(C)Cn1nc(NC(=O)c2cccc(Cl)c2)c2cc3ccccc3nc21 | 13µM* | -24% | ? | -8%[10.9 µM]
CCc1nnc2c(NCc3cccc(OC)c3)nc3ccccc3n12 | 6% | 0% | -4% | -7%[10.9 µM]
COc1ccc(Cn2c(=O)n(-c3ccc(F)c(Cl)c3)c(=O)c3c2c2cc(OC)ccc2n3C)cc1 | 13% | 3% | 0% | 7%[10.9 µM]
CCOc1ccc(NC(=O)c2ccc(N)cc2)cc1 | 13µM* | 13µM* | ? | -66%
CCCCN(C)CCCNC(=O)Cn1ncc2c3ccccc3n(Cc3ccccc3F)c2c1=O | 13µM* | -4% | 0% | -6%[10.9 µM]
Cc1ccc2nc(-c3ccccn3)oc2c1 | 5µM* | 3.2µM* | 1% | -91%
N#Cc1c(-n2ncnc2-c2cccc(Br)c2)sc2c1CCCCC2 | -24% | 2% | ? | -12%[10.9 µM]
